Target: CXorf56
Assay: pooled miR-30 sensor sort-seq; sequence = guide strand
Details: shRNA
Also: reference of the scale not given here.

| Sequence | sensor-assay potency score (higher = more potent) |
| --- | --- |
| TACTGCTCCATCCACAATGAAG | -1.81 |
| TTCTGAGTATATATGTTCGTTT | -0.865 |
| ATATGAGTCAGCAACTTCCCTA | -0.79 |
| TTCATTTTCGCTTTCTTGGCTT | 0.484 |
| TTTCTCTAACTGGCAGTCCAGC | -1.26 |

Target: CYB5D1
Assay: as above
Details: shRNA

| Sequence | sensor-assay potency score (higher = more potent) |
| --- | --- |
| TTGAAGTACAGAAGTATTGCAG | 0.794 |
| TACGTCTTGAGTCTACACGAGT | -1.09 |
| TACTTGATCTTCTTGTATCATT | -1.02 |
| TATTCCTGTGCCAATGACGTTA | -0.429 |
| TTAATGATGCGGATGCTCCGGG | -0.0268 |
| TACTGAGATAGTCAAATTCTTC | -1.34 |
| TTTGGATCAAACCAGTGGCTGA | -1.34 |
| TACAGAAGTATTGCAGGTGTGT | 0.111 |
| TGAAGTACAGAAGTATTGCAGG | -0.202 |
| TAGCGGTGTAGGATTTCCCATA | -1.38 |

Target: CYB5RL
Assay: as above
Details: shRNA

| Sequence | sensor-assay potency score (higher = more potent) |
| --- | --- |
| TTAATTAACACTTCAAAGTATC | -1.17 |
| TAGAGCAAACCGGACACGGTAG | -0.685 |
| TTTAATTAGGTCCTGGCCCAGG | -0.401 |
| TTAACACTTCAAAGTATCCTTC | 0.251 |
| TTCCTCAGTGTCGTCGTCCTCT | -0.09 |
| TCTAAGTCATCTACTATCCCTC | 0.024 |
| TTTATAGAAGAAATCTCCGAAA | -0.391 |
| TAGAGGTCAAACACACAGGGTG | -0.0487 |
| TTCTCTTGGTAACTCCAGGGAA | -0.56 |
| TAGGTGTCCTTAGTGAGCCTGT | 0.0964 |
| TTTCTCTTGGTAACTCCAGGGA | -0.389 |
| TAGCACTTAATTAACACTTCAA | 0.518 |

Target: CYBRD1
Assay: as above
Details: shRNA

| Sequence | sensor-assay potency score (higher = more potent) |
| --- | --- |
| TTTTCCTTGCTGCTACTTCATT | -1.57 |
| TTTATATTAATCACATCCTTTC | -0.692 |
| TTAACTCTGAATCTGATTTGTC | -0.16 |
| TTAAACTCTAGTGCGCTCCCAT | -0.237 |
| TAGAGCTAGTTTTGAAACGTGA | 0.234 |
| TTATTTCAAGAAACCATCCTTT | 0.251 |
| TTTAACTCTGAATCTGATTTGT | -0.198 |
| TATCAGTCCAACCCAGCTGTGC | -0.838 |
| TACTTCATTGTTTAACTCTGAA | -0.114 |
| TTCATCAGGAGCTTGCTGCATT | 0.213 |
| TATATTGTTAACATTGTGGTTC | 0.299 |

From the OligoGym collection
